Experimental data from PubChem BioAssay (NCATS).
Inconclusive results are not listed. Calls of active or inactive are those of the source. Unless noted, calls follow the shape of the dose curve; as a rule, active = well fitted curve in the direction sought with a large enough effect; inconclusive = small, poorly fitted or top-dose-only effect, or another doubt; inactive = no such curve, though single readings can be large; an effect the other way counts as inactive or inconclusive.

Key:
[1] = S16 Schwann cell viability assay (CellTiter-Glo assay) (AID 624031); settings: S16 rat Schwann cells viability, 24 h; series mostly up to 57.5 µM;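 also: native untransfected S16 rat Schwann cells; nearly all actives have a fitted effect of over 70% in size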
Method in brief: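 Counter-screen for cytotoxicity: parental S16 rat Schwann cells lacking the PMP22 reporters, treated 24 h with compound, viability from cellular ATP by CellTiter-Glo luminescence, normalized to DMSO (0%) and no-cell wells.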

AA1029 = assay: qHTS profiling for inhibitors of Plasmodium falciparum proliferation (AID 504749); also: nearly all actives have a fitted effect of over 60% in size; also: potency is read from the fitted curve at half-maximal effect; settings: P. falciparum in erythrocytes, SYBR Green DNA, 72 h; series mostly up to 28.7 µM
Method in brief: (§1)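 In a 72 h erythrocytic culture (37 C, humidified, 5% CO2) at 2.5% hematocrit and 0.3% starting parasitemia, compounds were tested; SYBR Green I in detergent lysis buffer stained parasite DNA overnight.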

CP191 = assay: as above; settings: P. falciparum in erythrocytes, SYBR Green DNA, 72 h; series mostly up to 28.7 µM
Method in brief: as §1

CP192 = assay: as above; settings: P. falciparum in erythrocytes, SYBR Green DNA, 72 h; series mostly up to 28.7 µM
Method in brief: as §1

CP203 = assay: as above; settings: P. falciparum in erythrocytes, SYBR Green DNA, 72 h; series mostly up to 28.7 µM
Method in brief: as §1

CP211 = assay: as above; settings: P. falciparum in erythrocytes, SYBR Green DNA, 72 h; series mostly up to 28.7 µM
Method in brief: as §1

CP215 = assay: as above; settings: P. falciparum in erythrocytes, SYBR Green DNA, 72 h; series mostly up to 28.7 µM
Method in brief: as §1

CP217 = assay: as above; settings: P. falciparum in erythrocytes, SYBR Green DNA, 72 h; series mostly up to 28.7 µM
Method in brief: as §1

CP250 = assay: as above; settings: P. falciparum in erythrocytes, SYBR Green DNA, 72 h; series mostly up to 12.8 µM
Method in brief: as §1

CP252 = assay: as above; settings: P. falciparum in erythrocytes, SYBR Green DNA, 72 h; series mostly up to 12.8 µM
Method in brief: as §1

CP256 = assay: as above; settings: P. falciparum in erythrocytes, SYBR Green DNA, 72 h; series mostly up to 28.7 µM
Method in brief: as §1

CP269 = assay: as above; settings: P. falciparum in erythrocytes, SYBR Green DNA, 72 h; series mostly up to 28.7 µM
Method in brief: as §1

N140 = assay: as above; settings: P. falciparum in erythrocytes, SYBR Green DNA, 72 h; series mostly up to 28.7 µM
Method in brief: as §1

PC49 = assay: as above; settings: P. falciparum in erythrocytes, SYBR Green DNA, 72 h; series mostly up to 28.7 µM
Method in brief: as §1

TAB165 = assay: as above; settings: P. falciparum in erythrocytes, SYBR Green DNA, 72 h; series mostly up to 28.7 µM
Method in brief: as §1

W2 = assay: as above; settings: P. falciparum in erythrocytes, SYBR Green DNA, 72 h; series mostly up to 12.8 µM
Method in brief: as §1

[2] = target: Estrogen receptor (Homo sapiens) (UniProt P03372); assay: qHTS assay for small molecule antagonists of estrogen receptor alpha signaling (AID 588513; active = well fitted curve in the direction sought with a large enough effect in the signal ratio, with a control signal flat, not every such curve was filed as active; the % refers to the signal ratio); settings: ER-alpha-UAS-bla HEK293, beta-lactamase ratio, antagonist mode; series mostly up to 76.9 µM
Estrogen receptor (Homo sapiens), sequence (P03372 whole entry, looked up): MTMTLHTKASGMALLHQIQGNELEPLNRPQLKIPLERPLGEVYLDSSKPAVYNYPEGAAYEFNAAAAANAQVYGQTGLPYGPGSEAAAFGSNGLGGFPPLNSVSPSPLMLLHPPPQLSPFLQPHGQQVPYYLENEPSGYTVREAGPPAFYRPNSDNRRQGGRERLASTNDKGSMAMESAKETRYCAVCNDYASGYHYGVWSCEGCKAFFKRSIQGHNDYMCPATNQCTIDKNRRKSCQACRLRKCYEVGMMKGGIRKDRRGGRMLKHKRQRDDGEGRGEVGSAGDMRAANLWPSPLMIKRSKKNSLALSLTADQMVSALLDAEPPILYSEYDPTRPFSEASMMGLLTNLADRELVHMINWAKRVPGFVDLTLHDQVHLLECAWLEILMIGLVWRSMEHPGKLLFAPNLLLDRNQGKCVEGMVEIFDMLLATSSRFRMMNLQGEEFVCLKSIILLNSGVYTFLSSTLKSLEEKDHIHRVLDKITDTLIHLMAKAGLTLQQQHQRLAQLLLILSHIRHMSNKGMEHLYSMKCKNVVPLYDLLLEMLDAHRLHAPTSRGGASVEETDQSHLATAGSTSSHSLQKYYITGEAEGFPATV
Method in brief: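 Beta-lactamase reporter, antagonist mode, HEK 293 GripTite cells; 0.5nM E2 stimulus, 18 h, 37 C; CCF4 dye 2 h RT; fluorescence. IC50 and efficacy from Hill fits, normalized to E2 and DMSO.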

[3] = qHTS assay for small molecule agonists of the antioxidant response element (ARE) signaling pathway (AID 651741; active = well fitted activation curve with a large enough effect in the signal ratio; the % refers to the signal ratio; also: potency is read from the fitted curve at half-maximal effect); settings: HepG2 ARE-bla reporter, beta-lactamase FRET ratio, 16 h; series mostly up to 96 µM
Method in brief: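 Agonist activity is measured as ARE-driven beta-lactamase expression in a stable HepG2 reporter line, using 16 h compound treatment at 37 C and a FRET substrate fluorescence readout after 2 h.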

[4] = qHTS assay for small molecule activators of the human pregnane X receptor (PXR) signaling pathway (AID 720659; call rule not given here); settings: DPX-2 HepG2 CYP3A4-luciferase, 24 h; series mostly up to 92.3 µM
[5] = target: Peroxisome proliferator-activated receptor delta (Homo sapiens) (UniProt Q03181); assay: qHTS assay for small molecule agonists of peroxisome proliferator-activated receptor delta signaling (AID 588534; calls by dose curve); settings: HEK293T PPARdelta-UAS-bla, beta-lactamase ratio, 18 h; series mostly up to 76.7 µM
Peroxisome proliferator-activated receptor delta (Homo sapiens), sequence (Q03181 whole entry, looked up): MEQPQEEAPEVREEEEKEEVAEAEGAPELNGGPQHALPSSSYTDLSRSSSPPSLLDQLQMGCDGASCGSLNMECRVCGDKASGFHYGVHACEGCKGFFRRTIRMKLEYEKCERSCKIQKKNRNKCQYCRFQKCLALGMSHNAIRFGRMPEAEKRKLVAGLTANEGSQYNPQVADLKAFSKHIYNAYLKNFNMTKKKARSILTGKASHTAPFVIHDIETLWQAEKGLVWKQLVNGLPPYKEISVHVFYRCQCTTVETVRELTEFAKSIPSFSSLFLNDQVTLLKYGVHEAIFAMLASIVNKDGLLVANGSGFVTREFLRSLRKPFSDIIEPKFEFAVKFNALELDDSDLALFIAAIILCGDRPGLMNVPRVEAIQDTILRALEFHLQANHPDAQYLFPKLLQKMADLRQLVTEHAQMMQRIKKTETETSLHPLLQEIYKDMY
Method in brief: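 EC50 and efficacy values derive from Hill fits of a concentration series in a beta-lactamase reporter cell assay. Exposure is 18 hrs at 37 C, with CCF4 fluorescence as the readout.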

Measured: Potency

C=CC1CN2CCC1CC2C(OC(=O)OCC)c1ccnc2ccc(OC)cc12 (stereo unspecified)
active: AA1029 5.01 µM | CP191 5.01 µM | CP192 6.75 µM | CP203 8.49 µM | CP211 15.1 µM | CP215 12 µM | CP217 7.94 µM | CP250 12.6 µM | CP252 8.91 µM | CP256 11.2 µM | CP269 9.53 µM | N140 11.2 µM | TAB165 0.501 µM | W2 2.13 µM
inactive: [1] | PC49

COc1nc(NC(C)C)nc(NC(C)C)n1
inactive: [2] | [3] | [4]

COc1cc2c(cc1OC)[C@@]13CCN4CC5=CCOC6CC(=O)N2C1[C@H]6[C@@H]5C[C@@H]43 (stereo partly specified)
not listed: [2] | [3] | [4] | [5]
inactive: all other assays above

CNC(C)[C@@H](O)c1ccccc1 (stereo partly specified)
not listed: W2 | [2] | [3] | [4] | [5]
inactive: all other assays above

CNc1ccc(C(=O)CC(O)CCC(C)C2OC(=O)CC(O)CC(=O)CC(O)CC(O)CC(O)CC(O)CC3(O)CC(O)C(C(=O)OC)C(CC(O[C@@H]4OC(C)C(O)C(N)C4O)/C=C/C=C/C=C/C=C/C=C/C=C/C=C/C2C)O3)cc1 (stereo partly specified)
not listed: [1] | [2] | [3] | [4] | [5]
inactive: all other assays above

CCc1cccc(C)c1N(C(=O)CCl)C(C)COC (stereo unspecified)
active: [3] 24.3 µM

CNC(=O)Oc1cccc2c1OC(C)(C)O2
inactive: [2] | [5]

CCC(C)C1O[C@]2(C=CC1C)CC1CC(C/C=C(\C)[C@H](OC3CC(OC)C(O[C@H]4CC(OC)[C@@H](O)C(C)O4)C(C)O3)[C@@H](C)/C=C/C=C3\COC4C(O)C(C)=C[C@H](C(=O)O1)[C@@]34O)O2 (stereo partly specified)
active: AA1029 11.2 µM | CP191 7.94 µM | CP192 19 µM | CP203 13.5 µM | CP211 12 µM | CP215 13.5 µM | CP217 10 µM | CP250 11.2 µM | CP252 11.2 µM | CP256 6.31 µM | CP269 15.1 µM | N140 10 µM | TAB165 12.6 µM | W2 4.78 µM
inactive: [1]

CC(C)N1C(=O)c2ccccc2NS1(=O)=O
inactive: [2] | [5] | [3] | [4]

CC(C)CC(CN)CC(=O)O (stereo unspecified)
inactive: [1]

CNC(=O)Oc1ccccc1OC(C)C
inactive: [2] | [5] | [3] | [4]

N#Cc1c(Cl)cccc1Cl
inactive: [2] | [5] | [3] | [4]

COP(N)(=O)SC (stereo unspecified)
inactive: [2] | [3] | [4]

CC([C@H](O)c1ccccc1)N(C)C (stereo partly specified)
active: W2 6.75 µM
not listed: [2] | [3] | [4] | [5]
inactive: all other assays above

CCS(=O)CCSP(=O)(OC)OC (stereo unspecified)
inactive: [2] | [5] | [3] | [4]

CCCCSP(=O)(SCCCC)SCCCC
inactive: [5]

O=C1C=C2C=CC3C[C@@]2(O1)C1CCCCN31 (stereo partly specified)
active: AA1029 12.6 µM | CP191 10 µM | CP211 13.5 µM | CP215 10.7 µM | CP217 8.91 µM | CP250 12.6 µM | CP252 11.2 µM | CP256 11.2 µM | CP269 15.1 µM | N140 12.6 µM | PC49 10 µM | TAB165 11.2 µM | W2 7.57 µM
inactive: [1]

CCC(=O)Nc1ccc(Cl)c(Cl)c1
inactive: [4]

CC(C)Nc1nc(Cl)nc(NC(C)C)n1
inactive: [5]
